Whole data set: some 1,500 compounds, median “Excess HSA synergy score (sum over dose matrix of excess over highest single agent)” near 43, cut for the lowest 2% near -900. Shown is part of a subset that was picked to be rich in the lowest values.

This note sets out measurements from the supplement of paper PMC7765376.

For the experiment, the system named is PEO-1. Description: Excess HSA synergy score (sum over dose matrix of excess over highest single agent) (score (summed % response)); higher = less synergy / more antagonism (negative = synergy). The settings on record: 72 h; read-out: viability/apoptosis luminescence (CellTiter-Glo or Caspase3-Glo / not stated per table); matrix design: 6x6, 5-fold dilutions (primary screen). For orientation: Cellular ATP, detected with luciferase, serves as a proxy for viable cell number.
As to `Cc1ccc(CN2CCNCC2)cc1NC(=O)CNc1ccc(F)c(F)c1` + CC[C@H](NC(=O)[C@H](C)NC)C(=O)N1C[C@@H](O)C[C@H]1Cc1c(-c2[nH]c3cc(F)ccc3c2C[C@@H]2C[C@H](O)CN2C(=O)[C@H](CC)NC(=O)[C@H](C)NC)[nH]c2cc(F)ccc12 [Birinapant], the “Excess HSA synergy score” value was found to be 191.

Consider `c1ccc2c(-c3cnn4cc(-c5ccc(N6CCNCC6)cc5)cnc34)ccnc2c1` + CC[C@H](NC(=O)[C@H](C)NC)C(=O)N1C[C@@H](O)C[C@H]1Cc1c(-c2[nH]c3cc(F)ccc3c2C[C@@H]2C[C@H](O)CN2C(=O)[C@H](CC)NC(=O)[C@H](C)NC)[nH]c2cc(F)ccc12 [Birinapant], for which the “Excess HSA synergy score” value was -53.9.

Take `CC(=O)NCCC(=O)N[C@@H](CCC(N)=O)C(=O)N[C@@H](CO)C(=O)N[C@@H](CCC(N)=O)C(=O)N[C@@H](CCC(N)=O)C(=O)N[C@H](C(=O)N[C@@H](Cc1ccccc1)C(=O)N[C@]1(C)CCCCCC/C=C\CCC[C@@](C)(C(=O)N[C@@H](CCC(N)=O)C(=O)N[C@@H](CC(N)=O)C(N)=O)NC(=O)[C@H](CC(C)C)NC(=O)[C@H](CC(C)C)NC(=O)[C@@H](CCCNC(=N)N)NC(=O)[C@H](Cc2c[nH]c3ccccc23)NC(=O)[C@H](CC(C)C)NC(=O)[C@H](CC(N)=O)NC1=O)[C@H](C)O` + CC[C@H](NC(=O)[C@H](C)NC)C(=O)N1C[C@@H](O)C[C@H]1Cc1c(-c2[nH]c3cc(F)ccc3c2C[C@@H]2C[C@H](O)CN2C(=O)[C@H](CC)NC(=O)[C@H](C)NC)[nH]c2cc(F)ccc12 [Birinapant]: the “Excess HSA synergy score” value was found to be 168.

Turning to `CCN1CCN(c2ccc(Nc3cc(N(C)C(=O)Nc4c(Cl)c(OC)cc(OC)c4Cl)ncn3)cc2)CC1` [Infigratinib] + CC[C@H](NC(=O)[C@H](C)NC)C(=O)N1C[C@@H](O)C[C@H]1Cc1c(-c2[nH]c3cc(F)ccc3c2C[C@@H]2C[C@H](O)CN2C(=O)[C@H](CC)NC(=O)[C@H](C)NC)[nH]c2cc(F)ccc12 [Birinapant], the “Excess HSA synergy score” value was -48.8.

Take `COc1cc2c(cc1Cc1cccc(Cl)c1F)c(=O)c(C(=O)O)cn2[C@H](CO)C(C)C` [Elvitegravir] + CC[C@H](NC(=O)[C@H](C)NC)C(=O)N1C[C@@H](O)C[C@H]1Cc1c(-c2[nH]c3cc(F)ccc3c2C[C@@H]2C[C@H](O)CN2C(=O)[C@H](CC)NC(=O)[C@H](C)NC)[nH]c2cc(F)ccc12 [Birinapant]: the “Excess HSA synergy score” value came out at 326.

As for `OCCC#Cc1nc(-c2ccc(F)cc2)c(-c2ccncc2)n1CCCc1ccccc1` + CC[C@H](NC(=O)[C@H](C)NC)C(=O)N1C[C@@H](O)C[C@H]1Cc1c(-c2[nH]c3cc(F)ccc3c2C[C@@H]2C[C@H](O)CN2C(=O)[C@H](CC)NC(=O)[C@H](C)NC)[nH]c2cc(F)ccc12 [Birinapant], the “Excess HSA synergy score” value came to 286.

For the compound `COc1ccc(/C=C\c2cc(OC)c(OC)c(OC)c2)cc1NC(=O)[C@@H](N)CO` [Ombrabulin] + CC[C@H](NC(=O)[C@H](C)NC)C(=O)N1C[C@@H](O)C[C@H]1Cc1c(-c2[nH]c3cc(F)ccc3c2C[C@@H]2C[C@H](O)CN2C(=O)[C@H](CC)NC(=O)[C@H](C)NC)[nH]c2cc(F)ccc12 [Birinapant], the “Excess HSA synergy score” value was -98.3.

`O=C(CO)N1CCC(c2n[nH]c(-c3ccc(Cl)cc3)c2-c2ccncn2)CC1` + CC[C@H](NC(=O)[C@H](C)NC)C(=O)N1C[C@@H](O)C[C@H]1Cc1c(-c2[nH]c3cc(F)ccc3c2C[C@@H]2C[C@H](O)CN2C(=O)[C@H](CC)NC(=O)[C@H](C)NC)[nH]c2cc(F)ccc12 [Birinapant]: the “Excess HSA synergy score” value is 244.

Consider `CC(C)(OCc1nn(Cc2ccccc2)c2ccccc12)C(=O)O` [Bindarit] + CC[C@H](NC(=O)[C@H](C)NC)C(=O)N1C[C@@H](O)C[C@H]1Cc1c(-c2[nH]c3cc(F)ccc3c2C[C@@H]2C[C@H](O)CN2C(=O)[C@H](CC)NC(=O)[C@H](C)NC)[nH]c2cc(F)ccc12 [Birinapant], for which the “Excess HSA synergy score” value was -236.

For the compound `Cc1ccc(/C=N/NC(=O)c2ccccc2Oc2ccccc2)o1` + CC[C@H](NC(=O)[C@H](C)NC)C(=O)N1C[C@@H](O)C[C@H]1Cc1c(-c2[nH]c3cc(F)ccc3c2C[C@@H]2C[C@H](O)CN2C(=O)[C@H](CC)NC(=O)[C@H](C)NC)[nH]c2cc(F)ccc12 [Birinapant], the “Excess HSA synergy score” value is 277.

With `CC(C)c1cc(C(C)C)c(CC(=O)NS(=O)(=O)Oc2c(C(C)C)cccc2C(C)C)c(C(C)C)c1` [Avasimibe] + CC[C@H](NC(=O)[C@H](C)NC)C(=O)N1C[C@@H](O)C[C@H]1Cc1c(-c2[nH]c3cc(F)ccc3c2C[C@@H]2C[C@H](O)CN2C(=O)[C@H](CC)NC(=O)[C@H](C)NC)[nH]c2cc(F)ccc12 [Birinapant], the “Excess HSA synergy score” value stood at 95.2.

Take `CC(=O)C1=C(O)C=C2Oc3c(C(C)=O)c(O)c(C)c(O)c3C2(C)C1=O` (single isomer, unassigned; (+)) [(+)-Usniacin] + CC[C@H](NC(=O)[C@H](C)NC)C(=O)N1C[C@@H](O)C[C@H]1Cc1c(-c2[nH]c3cc(F)ccc3c2C[C@@H]2C[C@H](O)CN2C(=O)[C@H](CC)NC(=O)[C@H](C)NC)[nH]c2cc(F)ccc12 [Birinapant]: the “Excess HSA synergy score” value was -123.

For `C[C@@H]1CN(Cc2ccc(F)cc2)[C@@H](C)CN1C(=O)c1cc2c(C(=O)C(=O)N(C)C)cn(C)c2cc1Cl` [Talmapimod] + CC[C@H](NC(=O)[C@H](C)NC)C(=O)N1C[C@@H](O)C[C@H]1Cc1c(-c2[nH]c3cc(F)ccc3c2C[C@@H]2C[C@H](O)CN2C(=O)[C@H](CC)NC(=O)[C@H](C)NC)[nH]c2cc(F)ccc12 [Birinapant], the “Excess HSA synergy score” value was 190.

For the compound `CCNC(=O)Nc1ccc(-c2nc3c(c(N4CCOC[C@@H]4C)n2)CCN(C2COC2)C3)cc1` + CC[C@H](NC(=O)[C@H](C)NC)C(=O)N1C[C@@H](O)C[C@H]1Cc1c(-c2[nH]c3cc(F)ccc3c2C[C@@H]2C[C@H](O)CN2C(=O)[C@H](CC)NC(=O)[C@H](C)NC)[nH]c2cc(F)ccc12 [Birinapant], the “Excess HSA synergy score” value is -44.2.

On to `CN1CCN(c2nc(C3=C(c4c[nH]c5ccccc45)C(=O)NC3=O)c3ccccc3n2)CC1` [Sotrastaurin] + CC[C@H](NC(=O)[C@H](C)NC)C(=O)N1C[C@@H](O)C[C@H]1Cc1c(-c2[nH]c3cc(F)ccc3c2C[C@@H]2C[C@H](O)CN2C(=O)[C@H](CC)NC(=O)[C@H](C)NC)[nH]c2cc(F)ccc12 [Birinapant], for which the “Excess HSA synergy score” value came to 84.5.

For `Cc1noc(-c2ccc(CSCCC(=O)O)cc2)c1NC(=O)OC(C)c1ccccc1Cl` (stereo not drawn) + CC[C@H](NC(=O)[C@H](C)NC)C(=O)N1C[C@@H](O)C[C@H]1Cc1c(-c2[nH]c3cc(F)ccc3c2C[C@@H]2C[C@H](O)CN2C(=O)[C@H](CC)NC(=O)[C@H](C)NC)[nH]c2cc(F)ccc12 [Birinapant], the “Excess HSA synergy score” value was 351.

As to `CCOc1cc(C(=O)Nc2ccc(Cl)c(-c3nc4ccccc4[nH]3)c2)cc(OCC)c1OCC` + CC[C@H](NC(=O)[C@H](C)NC)C(=O)N1C[C@@H](O)C[C@H]1Cc1c(-c2[nH]c3cc(F)ccc3c2C[C@@H]2C[C@H](O)CN2C(=O)[C@H](CC)NC(=O)[C@H](C)NC)[nH]c2cc(F)ccc12 [Birinapant], the “Excess HSA synergy score” value is 142.

For the compound `C=C(C)[C@@H]1CC[C@]2(C)CC[C@]3(C)[C@H](CC[C@@H]4[C@@]5(C)CC[C@H](O)C(C)(C)[C@@H]5CC[C@]43C)[C@@H]12` [Lupeol] + CC[C@H](NC(=O)[C@H](C)NC)C(=O)N1C[C@@H](O)C[C@H]1Cc1c(-c2[nH]c3cc(F)ccc3c2C[C@@H]2C[C@H](O)CN2C(=O)[C@H](CC)NC(=O)[C@H](C)NC)[nH]c2cc(F)ccc12 [Birinapant], the “Excess HSA synergy score” value was -39.9.

`O=C(NNC(=O)c1ccc(CNS(=O)(=O)c2ccc(F)c(Cl)c2)cc1)c1ccccc1` + CC[C@H](NC(=O)[C@H](C)NC)C(=O)N1C[C@@H](O)C[C@H]1Cc1c(-c2[nH]c3cc(F)ccc3c2C[C@@H]2C[C@H](O)CN2C(=O)[C@H](CC)NC(=O)[C@H](C)NC)[nH]c2cc(F)ccc12 [Birinapant]: the “Excess HSA synergy score” value amounted to 144.

For the compound `CC(C)(C)c1cc(C(C)(C)C)c(NC(=O)c2c[nH]c3ccccc3c2=O)cc1O` [Ivacaftor] + CC[C@H](NC(=O)[C@H](C)NC)C(=O)N1C[C@@H](O)C[C@H]1Cc1c(-c2[nH]c3cc(F)ccc3c2C[C@@H]2C[C@H](O)CN2C(=O)[C@H](CC)NC(=O)[C@H](C)NC)[nH]c2cc(F)ccc12 [Birinapant], the “Excess HSA synergy score” value amounted to 116.

On to `C=CC(=O)Nc1cc2c(Nc3ccc(F)c(Cl)c3)ncnc2cc1C#CC(C)(C)N1CCN(C)CC1` + CC[C@H](NC(=O)[C@H](C)NC)C(=O)N1C[C@@H](O)C[C@H]1Cc1c(-c2[nH]c3cc(F)ccc3c2C[C@@H]2C[C@H](O)CN2C(=O)[C@H](CC)NC(=O)[C@H](C)NC)[nH]c2cc(F)ccc12 [Birinapant], for which the “Excess HSA synergy score” value was 44.3.

Turning to `CO[C@H]1C(=O)[C@]2(C)[C@@H](OC)C[C@H]3OC[C@@]3(OC(C)=O)[C@H]2[C@H](OC(=O)c2ccccc2)[C@]2(O)C[C@H](OC(=O)[C@H](O)[C@@H](NC(=O)OC(C)(C)C)c3ccccc3)C(C)=C1C2(C)C` [Cabazitaxel] + CC[C@H](NC(=O)[C@H](C)NC)C(=O)N1C[C@@H](O)C[C@H]1Cc1c(-c2[nH]c3cc(F)ccc3c2C[C@@H]2C[C@H](O)CN2C(=O)[C@H](CC)NC(=O)[C@H](C)NC)[nH]c2cc(F)ccc12 [Birinapant], the “Excess HSA synergy score” value was -61.8.

For `Cc1ccc(NC(=O)c2cccc(C(C)(C)C#N)c2)cc1Nc1ccc2ncn(C)c(=O)c2c1` + CC[C@H](NC(=O)[C@H](C)NC)C(=O)N1C[C@@H](O)C[C@H]1Cc1c(-c2[nH]c3cc(F)ccc3c2C[C@@H]2C[C@H](O)CN2C(=O)[C@H](CC)NC(=O)[C@H](C)NC)[nH]c2cc(F)ccc12 [Birinapant], the “Excess HSA synergy score” value came to 31.8.
